Screening results as filed in PubChem BioAssay.
Compounds with a hit are over-represented: about 10% of the library has one in this group of screens.
HP1b binding inh: HTS for Inhibitors of HP1-beta Chromodomain Interactions with Methylated Histone Tails; 390,000 compounds, 0.56% hits; AlphaScreen HP1-beta / biotin-H3K9me3 peptide binding; Potency, µM (doses to about 114 µM), for the others: at the highest dose activity change, negative = inhibition, actives largely listed as inhibitors; note: nearly all actives have a fitted effect of over 70% in size
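Compound inhibition of the preformed complex between 50 nM HP1-beta and 50 nM biotinylated H3K9me3 peptide was read by AlphaScreen. Buffer was PBS pH 7.4 with 0.01% Tween-20. Incubations ran 30 min at room temperature, with 10 ug/mL donor/acceptor beads.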
G9a block: qHTS Assay for Inhibitors of Histone Lysine Methyltransferase G9a | Histone-lysine N-methyltransferase EHMT2 (Homo sapiens), Q96KQ7 | G9a H3K9 monomethylation, AlphaScreen, 2 h | Potency, µM (highest dose often 102 µM), for the others: at the highest dose activity, negative = inhibition, most hits filed as inhibitors | 350,000 compounds, 8.8% hits | AID 504332, 2011; note: % is set by controls: 0 for no effect and ±100 for the full control effect; nearly all actives have a fitted effect of over 75% in size
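Methyltransferase reactions run at room temperature for 2 h (20 nM enzyme, 500 nM biotin-H3K9 peptide, 20 uM SAM) after a 15 min compound preincubation; product detected by AlphaScreen beads and anti-H3K9me1 antibody.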
GLS inh: qHTS for Inhibitors of Glutaminase (GLS). Potency, µM (top dose mostly 45.5 µM), for the others: at the highest dose activity change, negative = inhibition, usual class: inhibitors. GLS enzymatic activity, qHTS titration. AID 624170, 2012. 410,000 compounds, 0.21% hits. Glutaminase kidney isoform, mitochondrial (Homo sapiens), O94925; note: % is set by controls: 0 for no effect and ±100 for the full control effect
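Read-out is an Amplex red fluorescence increase coupled through glutamate oxidase and HRP, measured before and after 30 min room-temperature incubation. hKGA is in 45 mM KH2PO4 (pH 8.2) with 0.02% Tween-20; glutamine added as 1mM solution.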
BAZ2B inh: qHTS Assay for Inhibitors of BAZ2B. AlphaScreen BAZ2B-H3K14Ac peptide displacement. Bromodomain adjacent to zinc finger domain protein 2B (Homo sapiens), Q9UIF8. AID 504333, 2011. Potency, µM (highest dose often 114 µM), for inactives: at the highest dose activity change, negative = inhibition, actives largely listed as inhibitors. 360,000 compounds, 4.4% hits; note: % is set by controls: 0 for no effect and ±100 for the full control effect; nearly all actives have a fitted effect of over 60% in size
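Compounds, titrated to a top concentration of 110 uM, were incubated 30 min at room temperature with preformed BAZ2B/acetyl-K14 H3 peptide complex (50 nM each). Proximity signal was measured by AlphaScreen after 20 min with beads.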
JMJD2A Tudor inh: qHTS Assay for Inhibitors of JMJD2A-Tudor Domain; Lysine-specific demethylase 4A (Homo sapiens), O75164; AlphaScreen JMJD2A-Tudor / H3K4me3 peptide binding; Potency, µM (series often up to 114 µM), for the others: top-dose activity change, negative = inhibition, actives largely listed as inhibitors; 390,000 compounds, 4.4% hits; note: % is set by controls: 0 for no effect and ±100 for the full control effect; nearly all actives have a fitted effect of over 50% in size
* marks the source's active call; other numbers are inactive results; [ ] = remark or other dose. Calls come from the whole dose curve; as a rule, active = well fitted curve in the direction sought with a large enough effect; inconclusive = small, poorly fitted or top-dose-only effect, or another doubt; inactive = no such curve, though single readings can be large; an effect the other way counts as inactive or inconclusive. Potency is the fitted concentration of half-maximal effect.

`COCCCNCCOc1ccccc1-c1ccccc1` gave HP1b binding inh -35%, G9a block 7.9µM*, GLS inh 5%, BAZ2B inh -32% and JMJD2A Tudor inh 25µM*.
`O=C(NCCCN1CCc2ccccc2C1)C1CCN(c2nnc(-n3cccc3)s2)CC1` gave HP1b binding inh 22%, G9a block 50µM*, GLS inh -1%, BAZ2B inh -35% and JMJD2A Tudor inh inconclusive.
Screening COc1ccc(Cl)cc1NC(=O)CC1CCCC1 returned HP1b binding inh 30%, G9a block 27%, GLS inh -8%, BAZ2B inh 22% and JMJD2A Tudor inh 3%.
Screening CC(=O)Nc1nc(N2C(=O)c3ccccc3C2=O)n(-c2ccccc2)n1 returned HP1b binding inh 55%, G9a block inconclusive, GLS inh -1%, BAZ2B inh inconclusive and JMJD2A Tudor inh 79µM*.
For CCN(CC)c1ccc(/C=C2\C(=O)c3ccc(C(=O)O)cc3C2=O)cc1 the results were HP1b binding inh 40µM*, G9a block 11µM*, GLS inh inconclusive, BAZ2B inh 14µM* and JMJD2A Tudor inh 45µM*.
`Cc1ccccc1C(=O)Nc1cccc(C(=O)N/N=C/c2cc(Cl)cc([N+](=O)[O-])c2O)c1` gave HP1b binding inh inconclusive, G9a block 32µM*, GLS inh 3%, BAZ2B inh 22µM* and JMJD2A Tudor inh 50µM*.
Screening Cc1nc2c(sc3nc4c(cc32)COC(C)(C)C4)c(=O)o1 returned HP1b binding inh 34%, G9a block inconclusive, GLS inh 0%, BAZ2B inh 3% and JMJD2A Tudor inh -3%.
C[C@H]1CCCCO[C@@H](CN(C)C(=O)NC2CCCCC2)[C@@H](C)CN([C@@H](C)CO)C(=O)c2cc(NC(=O)Cc3ccccc3)ccc2O1 was read as GLS inh 4%.
`O=C(NCc1ccccn1)c1ccc(Cl)c(S(=O)(=O)NCc2ccccc2)c1` gave HP1b binding inh 42%, G9a block 36%[12.7 µM], GLS inh 0%, BAZ2B inh -3% and JMJD2A Tudor inh -5%.
`NS(=O)(=O)c1ccc(NC(=S)NC2CC2)cc1` gave HP1b binding inh -11%, G9a block 10µM*, GLS inh 9%, BAZ2B inh -26% and JMJD2A Tudor inh -15%.
`Cc1ccc(NC(=O)c2cc(S(=O)(=O)N3CCc4ccccc43)cn2C)c(Cl)c1` gave HP1b binding inh 16%, G9a block -30%[59 µM], GLS inh -14%, BAZ2B inh -36% and JMJD2A Tudor inh 1%.
Screening CCOc1ccc2c(c1)c(=O)c(C(=O)c1ccc(CC)cc1)cn2CC(=O)Nc1ccc2c(c1)OCCO2 returned HP1b binding inh 57%, G9a block 10%[59 µM], GLS inh -3%, BAZ2B inh -1% and JMJD2A Tudor inh -2%.
`CCOc1ccccc1-c1nc(C(N)=O)c2c(n1)n(-c1ccc3c(c1)OCO3)c(=O)n2C` gave HP1b binding inh 18%[57 µM], G9a block 21%[59 µM], GLS inh -2%, BAZ2B inh 1% and JMJD2A Tudor inh -16%.
For CCc1ccc(NC(=O)c2ccc3c(=O)n4nc(Nc5ccccc5C)sc4nc3c2)cc1 the results were HP1b binding inh 12%, G9a block -10%[59 µM], GLS inh 2%, BAZ2B inh -10% and JMJD2A Tudor inh -10%.
Screening C(#Cc1ccccc1)CN1CCN(c2ccccn2)CC1 returned HP1b binding inh 1%, G9a block inconclusive, GLS inh 5%, BAZ2B inh 50µM* and JMJD2A Tudor inh inconclusive.
